Targets with a hit are over-represented here; the source holds about 7,900 in all. About 0.6% of all pairs of compound and target were hits. A number with no mark means an inactive call.
Tests used:
Assay in all cases: log2 fold change, soluble protein after heating vs DMSO (PISA); higher = thermal stabilisation; K562 cells, 10 uM, 30 min; active = over 0.2 and 3.5 SD of the protein, either way, in both replicates (recomputed)
IRAK-1-4 Inhibitor I = compound: C1COCCN1CCN2C3=CC=CC=C3N=C2NC(=O)C4=CC(=CC=C4)[N+](=O)[O-] [IRAK-1-4 Inhibitor I]
Outline: (§1)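 Soluble protein was quantified by TMTpro 16plex LC-MS/MS after channel sums were equalised. It was obtained as the supernatant after 21,000xg for 90 min from pooled aliquots of K562 cells (2×10^6 cells/mL, 10 μM compound, 30 min) heated for 3 min across 48°C-58°C and extracted in PBS with 0.5% NP-40 at 4°C. Thermal stability values are relative to control samples and come from duplicates. They are given as log2 fold changes.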

ibrutinib = compound: C=CC(=O)N1CCC[C@@H](n2nc(-c3ccc(Oc4ccccc4)cc3)c3c(N)ncnc32)C1 [ibrutinib]
Outline: as §1

[1] = compound: CC(=O)c1cnc2ccc(-c3cc(Cl)c(O)c(Cl)c3)nc2c1N[C@H]1CC[C@H](CN(C)C)CC1
Outline: as §1

ralimetinib = compound: CC(C)(C)Cn1c(N)nc2ccc(-c3[nH]c(C(C)(C)C)nc3-c3ccc(F)cc3)nc21 [ralimetinib]
Outline: as §1

[2] = compound: CC(C)(O)CC(=O)NCCn1ccc2ncnc(Nc3ccc(Oc4cccc(C(F)(F)F)c4)c(Cl)c3)c21
Outline: as §1

[3] = compound: CC(C)C1=C2N=C(C=C(N2N=C1)NCC3=CC=CC=C3)NCCCCCCN
Outline: as §1

[4] = compound: CC(C)C[C@@H](C=O)NC(=O)[C@H](CC(C)C)NC(=O)[C@H](CC(C)C)NC(=O)OCc1ccccc1
Outline: as §1

pinometostat = compound: CC(C)N(C[C@H]1O[C@@H](n2cnc3c(N)ncnc32)[C@H](O)[C@@H]1O)[C@H]1C[C@@H](CCc2nc3cc(C(C)(C)C)ccc3[nH]2)C1 [pinometostat]
Outline: as §1

[5] = compound: CC1=C(C(CC(=O)N1)C2=CC=C(C=C2)C(F)(F)F)C(=O)NC3=C(C=C4C(=C3)C=NN4)F
Outline: as §1

[6] = compound: CC1=C(C2=C(C=C1)C(=O)C3=CC=CC=C3N2CCCN)C
Outline: as §1

Sequence of UniProt Q9UQC2 (Q9UQC2 whole entry, looked up): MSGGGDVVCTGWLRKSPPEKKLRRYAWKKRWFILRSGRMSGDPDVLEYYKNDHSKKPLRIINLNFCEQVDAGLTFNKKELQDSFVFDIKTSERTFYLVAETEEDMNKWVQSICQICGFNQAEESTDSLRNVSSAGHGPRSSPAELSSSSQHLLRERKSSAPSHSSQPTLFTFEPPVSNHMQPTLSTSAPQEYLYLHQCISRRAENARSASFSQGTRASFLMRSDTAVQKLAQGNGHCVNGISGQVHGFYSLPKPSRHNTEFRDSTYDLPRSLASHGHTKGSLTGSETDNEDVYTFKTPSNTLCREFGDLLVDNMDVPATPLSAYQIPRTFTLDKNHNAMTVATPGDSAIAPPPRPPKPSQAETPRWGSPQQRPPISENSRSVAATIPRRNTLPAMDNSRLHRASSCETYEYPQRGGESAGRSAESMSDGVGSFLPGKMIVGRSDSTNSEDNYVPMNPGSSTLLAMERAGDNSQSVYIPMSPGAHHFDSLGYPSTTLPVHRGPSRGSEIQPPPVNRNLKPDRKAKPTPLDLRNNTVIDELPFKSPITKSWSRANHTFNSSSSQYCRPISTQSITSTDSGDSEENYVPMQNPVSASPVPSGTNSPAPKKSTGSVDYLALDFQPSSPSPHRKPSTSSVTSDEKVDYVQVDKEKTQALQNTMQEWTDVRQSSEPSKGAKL
Sequence of UniProt P55795 (P55795 whole entry, looked up): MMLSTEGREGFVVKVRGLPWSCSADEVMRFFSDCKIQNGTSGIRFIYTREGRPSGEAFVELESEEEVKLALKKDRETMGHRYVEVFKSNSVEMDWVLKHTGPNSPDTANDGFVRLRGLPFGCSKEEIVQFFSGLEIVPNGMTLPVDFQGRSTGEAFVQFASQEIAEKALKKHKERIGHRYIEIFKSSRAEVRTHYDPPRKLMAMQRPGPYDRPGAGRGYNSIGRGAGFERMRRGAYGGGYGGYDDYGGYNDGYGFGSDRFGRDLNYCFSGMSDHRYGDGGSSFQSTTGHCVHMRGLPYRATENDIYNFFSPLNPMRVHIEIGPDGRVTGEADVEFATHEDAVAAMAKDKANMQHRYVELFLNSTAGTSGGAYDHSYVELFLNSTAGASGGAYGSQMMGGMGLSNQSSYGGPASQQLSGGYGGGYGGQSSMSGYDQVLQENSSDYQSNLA
Sequence of UniProt P07686 (P07686 whole entry, looked up): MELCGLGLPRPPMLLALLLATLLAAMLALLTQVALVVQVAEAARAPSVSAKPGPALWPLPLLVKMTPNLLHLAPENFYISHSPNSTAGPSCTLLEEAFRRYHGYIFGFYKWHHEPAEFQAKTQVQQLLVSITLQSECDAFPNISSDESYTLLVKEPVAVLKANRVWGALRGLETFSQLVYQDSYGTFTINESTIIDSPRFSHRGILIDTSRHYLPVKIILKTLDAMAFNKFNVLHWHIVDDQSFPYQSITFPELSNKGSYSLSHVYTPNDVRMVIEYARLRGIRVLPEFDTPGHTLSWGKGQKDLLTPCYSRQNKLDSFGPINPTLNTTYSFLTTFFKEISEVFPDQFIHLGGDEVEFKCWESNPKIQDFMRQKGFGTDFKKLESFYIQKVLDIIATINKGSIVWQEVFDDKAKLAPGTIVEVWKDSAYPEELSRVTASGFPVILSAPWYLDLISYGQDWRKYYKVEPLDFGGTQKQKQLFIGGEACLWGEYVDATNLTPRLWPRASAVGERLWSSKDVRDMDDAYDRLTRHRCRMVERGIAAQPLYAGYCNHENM
Sequence of UniProt P85037 (P85037 whole entry, looked up): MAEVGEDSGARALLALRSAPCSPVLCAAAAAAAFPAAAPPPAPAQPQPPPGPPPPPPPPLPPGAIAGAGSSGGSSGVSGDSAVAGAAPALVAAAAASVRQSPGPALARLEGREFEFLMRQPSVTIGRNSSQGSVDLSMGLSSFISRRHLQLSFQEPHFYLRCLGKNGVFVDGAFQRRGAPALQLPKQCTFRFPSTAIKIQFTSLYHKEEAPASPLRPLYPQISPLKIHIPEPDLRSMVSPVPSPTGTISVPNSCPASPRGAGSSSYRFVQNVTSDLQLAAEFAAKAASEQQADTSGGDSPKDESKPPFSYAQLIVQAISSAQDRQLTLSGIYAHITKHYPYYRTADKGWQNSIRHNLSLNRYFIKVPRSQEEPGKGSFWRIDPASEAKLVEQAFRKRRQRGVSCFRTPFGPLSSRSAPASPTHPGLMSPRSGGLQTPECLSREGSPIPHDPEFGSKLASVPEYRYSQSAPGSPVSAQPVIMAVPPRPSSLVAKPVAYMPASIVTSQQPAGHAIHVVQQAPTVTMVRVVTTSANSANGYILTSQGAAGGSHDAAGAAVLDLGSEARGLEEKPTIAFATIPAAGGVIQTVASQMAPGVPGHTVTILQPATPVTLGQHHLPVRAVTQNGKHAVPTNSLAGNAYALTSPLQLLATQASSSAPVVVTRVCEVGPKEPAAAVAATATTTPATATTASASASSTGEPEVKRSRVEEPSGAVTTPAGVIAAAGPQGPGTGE
Sequence of UniProt Q969S8 (Q969S8 whole entry, looked up): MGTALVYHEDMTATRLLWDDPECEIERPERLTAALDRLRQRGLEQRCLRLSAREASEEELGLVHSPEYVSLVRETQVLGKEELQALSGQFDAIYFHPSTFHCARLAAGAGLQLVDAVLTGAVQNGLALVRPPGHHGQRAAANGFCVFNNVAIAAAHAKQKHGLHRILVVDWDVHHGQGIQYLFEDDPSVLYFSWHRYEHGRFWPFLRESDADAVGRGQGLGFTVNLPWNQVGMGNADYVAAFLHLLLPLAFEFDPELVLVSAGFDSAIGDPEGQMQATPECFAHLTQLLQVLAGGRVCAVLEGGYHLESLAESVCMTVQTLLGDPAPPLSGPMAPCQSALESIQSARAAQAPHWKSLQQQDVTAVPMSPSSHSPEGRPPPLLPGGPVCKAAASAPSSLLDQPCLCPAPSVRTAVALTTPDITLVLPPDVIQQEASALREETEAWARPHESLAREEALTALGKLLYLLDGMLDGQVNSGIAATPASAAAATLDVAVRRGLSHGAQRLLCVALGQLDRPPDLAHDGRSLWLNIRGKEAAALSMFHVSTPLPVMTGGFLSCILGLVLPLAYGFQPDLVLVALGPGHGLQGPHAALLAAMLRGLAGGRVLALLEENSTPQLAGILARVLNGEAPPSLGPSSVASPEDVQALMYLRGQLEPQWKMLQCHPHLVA
Sequence of UniProt Q9UKN8 (Q9UKN8 whole entry, looked up): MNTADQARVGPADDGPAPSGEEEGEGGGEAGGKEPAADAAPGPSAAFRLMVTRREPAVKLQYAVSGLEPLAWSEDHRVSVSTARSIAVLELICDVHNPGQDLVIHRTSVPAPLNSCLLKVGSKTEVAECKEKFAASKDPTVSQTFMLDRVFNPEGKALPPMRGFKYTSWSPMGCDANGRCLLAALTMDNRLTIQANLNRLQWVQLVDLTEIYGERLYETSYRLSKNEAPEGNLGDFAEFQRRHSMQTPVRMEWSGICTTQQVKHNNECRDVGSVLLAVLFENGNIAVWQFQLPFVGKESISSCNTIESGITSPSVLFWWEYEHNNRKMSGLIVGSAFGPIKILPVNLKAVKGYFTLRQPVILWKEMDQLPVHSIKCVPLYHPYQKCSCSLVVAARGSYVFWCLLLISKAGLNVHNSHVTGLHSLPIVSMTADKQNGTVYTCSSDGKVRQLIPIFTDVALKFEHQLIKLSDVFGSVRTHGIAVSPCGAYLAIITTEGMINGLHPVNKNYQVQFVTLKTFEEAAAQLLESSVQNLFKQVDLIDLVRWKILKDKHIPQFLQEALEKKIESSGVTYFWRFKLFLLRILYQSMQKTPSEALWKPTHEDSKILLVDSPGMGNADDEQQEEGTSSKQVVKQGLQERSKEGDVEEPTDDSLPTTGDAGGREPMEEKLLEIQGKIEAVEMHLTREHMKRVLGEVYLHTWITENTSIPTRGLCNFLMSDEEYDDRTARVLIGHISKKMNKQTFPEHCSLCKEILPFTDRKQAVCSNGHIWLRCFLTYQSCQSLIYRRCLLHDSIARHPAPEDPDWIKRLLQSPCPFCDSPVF
Sequence of UniProt Q9UK97 (Q9UK97 whole entry, looked up): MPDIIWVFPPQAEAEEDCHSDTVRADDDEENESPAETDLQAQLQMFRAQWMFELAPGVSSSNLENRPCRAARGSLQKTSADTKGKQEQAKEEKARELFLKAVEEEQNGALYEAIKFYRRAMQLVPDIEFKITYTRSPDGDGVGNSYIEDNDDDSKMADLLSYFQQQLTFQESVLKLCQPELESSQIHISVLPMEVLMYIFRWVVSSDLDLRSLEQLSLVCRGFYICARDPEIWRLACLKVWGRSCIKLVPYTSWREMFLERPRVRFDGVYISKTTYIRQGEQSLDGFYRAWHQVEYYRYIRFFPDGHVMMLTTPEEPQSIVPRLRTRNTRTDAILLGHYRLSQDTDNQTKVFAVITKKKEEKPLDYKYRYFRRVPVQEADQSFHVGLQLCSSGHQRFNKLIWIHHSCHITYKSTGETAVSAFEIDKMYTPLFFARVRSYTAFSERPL
Sequence of UniProt O15228 (O15228 whole entry, looked up): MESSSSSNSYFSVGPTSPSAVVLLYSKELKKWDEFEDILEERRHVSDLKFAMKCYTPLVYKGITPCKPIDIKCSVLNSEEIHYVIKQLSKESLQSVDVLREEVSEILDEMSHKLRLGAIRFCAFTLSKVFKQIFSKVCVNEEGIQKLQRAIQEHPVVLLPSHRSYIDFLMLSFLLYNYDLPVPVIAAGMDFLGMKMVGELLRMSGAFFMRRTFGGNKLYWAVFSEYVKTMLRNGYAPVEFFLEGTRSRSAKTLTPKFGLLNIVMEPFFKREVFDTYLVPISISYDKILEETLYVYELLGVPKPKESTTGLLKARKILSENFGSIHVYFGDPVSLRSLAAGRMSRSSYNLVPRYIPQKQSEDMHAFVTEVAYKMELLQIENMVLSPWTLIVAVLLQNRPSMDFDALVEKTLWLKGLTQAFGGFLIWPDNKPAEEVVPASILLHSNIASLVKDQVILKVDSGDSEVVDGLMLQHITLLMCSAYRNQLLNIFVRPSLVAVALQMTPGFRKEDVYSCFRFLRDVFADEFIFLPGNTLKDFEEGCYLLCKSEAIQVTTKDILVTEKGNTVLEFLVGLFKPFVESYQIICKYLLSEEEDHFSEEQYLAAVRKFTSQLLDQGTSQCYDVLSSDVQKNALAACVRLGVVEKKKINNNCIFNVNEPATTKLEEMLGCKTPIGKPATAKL

Target	log2 fold change (IRAK-1-4 Inhibitor I)	log2 fold change (ibrutinib)	log2 fold change [1]	log2 fold change (ralimetinib)	log2 fold change [2]	log2 fold change [3]	log2 fold change [4]	log2 fold change (pinometostat)	log2 fold change [5]	log2 fold change [6]
FNTA (UniProt P49354)	0.052	0.107	0.081	-0.05	-0.023	0.016	-0.031	-0.018	-0.023	-0.074
GCDH (UniProt Q92947)	0.018	0.025	-0.092	0.007	-0.09	0.05	0.003	-0.053	-0.012	0.055
IFITM3 (UniProt Q01628)	-0.067	-0.02	-0.241	0.031	0.108	-0.082	0.008	-0.181	-0.207	0.163
GIGYF2 (UniProt Q6Y7W6)	-0.01	-0.039	-0.316 (active)	-0.041	-0.124	-0.115	0.01	0.082	0.005	0.021
GTF3C4 (UniProt Q9UKN8)	-0.002	0.032	-0.051	-0.045	0.035	0.038	0.035	0	-0.047	-0.041
HEXB (UniProt P07686)	0.06	0.004	0.003	-0.068	-0.004	-0.14	0.003	-0.025	-0.015	-0.03
HDHD2 (UniProt Q9H0R4)	0.007	-0.019	0.021	-0.006	-0.168	0.024	-0.037	-0.018	-0.025	0.003
FBXO42 (UniProt Q6P3S6)	-0.103	-0.009	-0.108	-0.064	-0.093	-0.169	0.011	-0.051	-0.038	0.086
FOXK1 (UniProt P85037)	0.046	0.121	-1.03 (active)	-0.027	0.015	0.111	0.052	-0.002	-0.05	0.154
GSTM4 (UniProt Q03013)	0.091	-0.028	-0.083	-0.035	-0.103	0.029	-0.008	-0.05	-0.036	0.115
HNRNPH2 (UniProt P55795)	-0.081	-0.024	-0.134	0.137	-0.067	-0.345 (active)	0.124	0	0.193	-0.104
GNG5 (UniProt P63218)	-0.022	0.039	0.047	0.072	-0.084	0.109	-0.065	-0.072	-0.071	0.002
FANCI (UniProt Q9NVI1)	-0.043	-0.082	-0.148	-0.008	-0.146	-0.377 (active)	-0.136	0.006	-0.038	-0.098
FERMT3 (UniProt Q86UX7)	-0.019	-0.036	-0.039	0.01	-0.048	-0.091	-0.022	-0.002	-0.009	0.003
HDAC6 (UniProt Q9UBN7)	-0.086	0.314	-0.03	0.034	-0.023	0.069	-0.025	0.009	-0.046	0.021
GNPAT (UniProt O15228)	0.026	-0.007	-0.017	0.02	-0.053	-0.018	-0.014	-0.018	0.004	0.024
FDFT1 (UniProt P37268)	0.001	0.007	-0.025	-0.028	-0.015	-0.083	0.077	-0.042	0.012	-0.06
HDAC2 (UniProt Q92769)	0	-0.015	-0.046	-0.004	0.01	0.007	-0.04	-0.01	-0.006	0
HSPA8 (UniProt P11142)	0.032	-0.015	0.014	-0.004	0.029	0.037	-0.013	-0.023	-0.009	-0.016
FCHO1 (UniProt O14526)	-0.114		-0.593 (active)	-0.081	-0.073	0.045	0.191	0.05	0.094	-0.011
HNRNPK isoform 3 (UniProt P61978)	-0.011	-0.001		0.03	0.087	0.075	0.041	-0.021	-0.039	0.21
HAUS4 (UniProt Q9H6D7)		0.103	-0.107	0.112	0.246	-0.51 (active)	0.139		0.095	0.048
HEATR3 (UniProt Q7Z4Q2)	-0.08	0.006		0.07	-0.125	-0.319 (active)	-0.137	-0.032	0.216	-0.196
GOLGA6B (UniProt A6NDN3)	-0.034	0.013			0.025	0.165		-0.137	-0.19	
HBZ, A0A494C057		0.284				-0.054			-0.145	
FCF1 (UniProt Q9Y324)	-0.083			0.223	0.032		0.074	0.334		-1.04 (active)
GINS2 (UniProt Q9Y248)	0	-0.033		0.024	-0.02	-0.081	-0.042	-0.067	-0.057	0.113

Target	log2 fold change (IRAK-1-4 Inhibitor I)	log2 fold change (ibrutinib)	log2 fold change [1]	log2 fold change (ralimetinib)	log2 fold change [2]	log2 fold change [3]	log2 fold change [4]	log2 fold change (pinometostat)	log2 fold change [5]	log2 fold change [6]
GREB1 (UniProt Q4ZG55)	0.04		0.037		-0.032	0.26		-0.095		0.066
IFNGR1 (UniProt P15260)		0.224	-0.086	-0.017	-0.067	0.199	0.14		0.054	-0.093
FOXO3 (UniProt O43524)	-0.046		-0.427	-0.083	0.086	-0.091	0.234	0		0.081
GPNMB (UniProt Q14956)					0	0.108				
GAB2 (UniProt Q9UQC2)	-0.097		-0.573	0.059	-0.242	-0.616	0.094	0.081		0.004
GPS2 (UniProt Q13227)	-0.013	-0.006		-0.19	-0.052	0.027	-0.069	0.019	0.006	-0.135
IGF2 isoform 3 (UniProt P01344)	0.066					-0.104		-0.107		
FAT1 (UniProt Q14517)	0.028	0.151		-0.448 (active)	0.01	0.162	0.683	-0.095	0.019	0.091
GAK (UniProt O14976)	-0.222		1.15	1.13	-0.015	-0.81	0.084	0.344	-0.213	-0.187
GTF3A (UniProt Q92664)	0.034	-0.013	0.065		-0.084	-0.036		0.004	0.249	0.107
HNRNPUL1 (UniProt M0R247)	0.041		-0.259			0.121		-0.025	0.031	0.008
FUNDC1 (UniProt Q8IVP5)		-0.023								
GID4 (UniProt Q8IVV7)		0.035	0.025	-0.019	0.016	0.028	0.027		0.023	-0.071
GSE1 (UniProt Q14687)		0.057		-0.065			0.003		0.044	
FIZ1 (UniProt Q96SL8)	-0.14				0.017			0.123	0.121	
FRA10AC1 isoform 3 (UniProt Q70Z53)	0.005	-0.014	0.024		-0.024	0.169		0.001	-0.03	-0.201
HSPA8 (UniProt E9PN89)	-0.032	-0.069	-0.145		0.127	0.085		-0.004	0.07	0.043
GPD1 (UniProt P21695)		0.059	-0.066	-0.141	0.079	0.268	-0.051		0.096	0.009
GNL3 (UniProt Q9BVP2)		0.047	0.012		-0.007				0.029	0.066
FAT2 (UniProt Q9NYQ8)	0.103	0.107		0.182	-0.149	-0.002	0.225	0.051		0.132
FGG (UniProt P02679)				-0.048			0.231			
IDH3A isoform 2 (UniProt P50213)	0.196	0.008	-0.004			0.153		0.011	-0.033	0.059
FMR1 (UniProt Q06787)	0.091			0.036		0.149	0.056	0.153		
GBA2 (UniProt Q9HCG7)	-0.082	-0.027	-0.073		0.048	0.326		0.121	0.003	-0.003
FBXO9 (UniProt Q9UK97)	-0.034	-0.119		0.137		-0.101	0.088	0.038	-0.062	0.137
H3-3A (UniProt P84243)		-0.016				-0.07			-0.004	0.656 (active)
HDAC10 (UniProt Q969S8)		-0.01	0.137	0.006		-0.124	-0.026		0.037	-0.287

From the supplement of paper PMC10849652
